PubChem BioAssay AID720722 (Molecular Libraries Program, Specialized Chemistry Center, …, 2013)
Active and inactive are the calls of the source. No cut-off is given here; in the data, nearly all actives have IC50 up to about 12 µM.

Experiment: mitochondrial permeability transition pore inhibitors, dose response, biochemical, absorbance, isolated mitochondria, dry powder samples (AID 720722)
Conditions: isolated mitochondria swelling

IC50, active:
CC1CCCN(CCC(=O)c2ccc(Br)cc2)C1 (stereo not given) 3.14 µM
C=CCNCCOc1ccc(C(C)(C)c2ccccc2)cc1 12.4 µM
O=C(CC1NCCc2ccccc21)Nc1ccc(Cl)cc1 (stereo not given) 2.78 µM
C=CCNCCOCCOc1ccc(Cl)cc1C(C)(C)C 4.04 µM
Cc1cc(C)c2nc(N(CCCN(C)C)C(=O)C3=COCCO3)sc2c1 3.11 µM
COc1ccc(Cl)cc1C(=O)Nc1ccc(CN2CCCCC2)cc1 5.08 µM
COc1ccc(C)c2sc(N(CCCN(C)C)C(=O)CS(=O)(=O)c3ccc(F)cc3)nc12 3.9 µM
CNCCC=C1c2ccccc2CCc2ccccc21 8.45 µM
Cc1ccc2nc(N(CCN(C)C)C(=O)/C=C/c3cccs3)sc2c1 3.33 µM
CCN(CC)c1ccc(NC(=O)c2cc(Cl)ccc2OC)cc1 5.7 µM
CCOC(=O)N1CCN(S(=O)(=O)c2ccc(C(=O)N(CCCN(C)C)c3nc4c(C)c(C)ccc4s3)cc2)CC1 5.28 µM
N=c1sccn1CC(=O)Nc1cccc(Oc2ccccc2)c1 2.92 µM
COc1cc(CNCCO)cc(Cl)c1OCc1ccccc1Cl 2.69 µM
Cc1ccc2nc(N(CCCN(C)C)C(=O)CCc3ccccc3)sc2c1 1.58 µM
COCCCNCCCOc1ccc(Cl)cc1C(C)(C)C 4.04 µM
COC(=O)c1c(NC(=O)C2CCCCC2)sc2c1CC(C)(C)NC2(C)C 3.64 µM
CN(C)CCCN1c2ccccc2Sc2ccc(Cl)cc21 2.5 µM
Cc1cc(C)c2nc(N(CCCN(C)C)C(=O)c3ccc(S(=O)(=O)N4CCCCCC4)cc3)sc2c1 2.07 µM
CN1CCC[C@@H]1CCO[C@](C)(c1ccccc1)c1ccc(Cl)cc1 4.43 µM
CC(C)(C)c1ccccc1OCCCCCNCCO 3.67 µM
COc1cc(NC(=O)c2cc(-c3cccc(O)c3)on2)cc(OC)c1OC 0.391 µM
N#Cc1c(NCCN)nc(-c2ccco2)c2c1CCCC2 8.12 µM
COc1ccc(-n2cc(CNC3CCN(C)CC3)c(-c3cccc(F)c3)n2)cc1 2.03 µM
CCN(CC)CCCN=Cc1c(O)n(Cc2ccccc2)c(=O)c2ccccc12 3.34 µM
C=CCNCCCOc1ccc(C)cc1Br 11.6 µM
